Experimental data published in PubChem BioAssay (EPA / NIEHS).
Inconclusive results are not listed. Active and inactive are the calls of the source. Rule for the calls, unless noted: active = hit-call score of the fitted dose curve at least 0.9, where 1 is the maximum; inactive = score below 0.9.

Assays:
[1] = molecular target: Glucocorticoid receptor (Homo sapiens) (UniProt P04150); assay: ATG_GR_TRANS: Attagene TRANS-FACTORIAL HepG2 Assay for human Glucocorticoid Receptor (GR) (AID 2282978; active = hit-call score of the fitted dose curve at least 0.9, where 1 is the maximum;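 note: activators score as hits since higher reporter transcript over DMSO is fitted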); settings: HepG2 Attagene TRANS GR reporter, mRNA transcription
Glucocorticoid receptor (Homo sapiens), sequence (P04150 whole entry, looked up): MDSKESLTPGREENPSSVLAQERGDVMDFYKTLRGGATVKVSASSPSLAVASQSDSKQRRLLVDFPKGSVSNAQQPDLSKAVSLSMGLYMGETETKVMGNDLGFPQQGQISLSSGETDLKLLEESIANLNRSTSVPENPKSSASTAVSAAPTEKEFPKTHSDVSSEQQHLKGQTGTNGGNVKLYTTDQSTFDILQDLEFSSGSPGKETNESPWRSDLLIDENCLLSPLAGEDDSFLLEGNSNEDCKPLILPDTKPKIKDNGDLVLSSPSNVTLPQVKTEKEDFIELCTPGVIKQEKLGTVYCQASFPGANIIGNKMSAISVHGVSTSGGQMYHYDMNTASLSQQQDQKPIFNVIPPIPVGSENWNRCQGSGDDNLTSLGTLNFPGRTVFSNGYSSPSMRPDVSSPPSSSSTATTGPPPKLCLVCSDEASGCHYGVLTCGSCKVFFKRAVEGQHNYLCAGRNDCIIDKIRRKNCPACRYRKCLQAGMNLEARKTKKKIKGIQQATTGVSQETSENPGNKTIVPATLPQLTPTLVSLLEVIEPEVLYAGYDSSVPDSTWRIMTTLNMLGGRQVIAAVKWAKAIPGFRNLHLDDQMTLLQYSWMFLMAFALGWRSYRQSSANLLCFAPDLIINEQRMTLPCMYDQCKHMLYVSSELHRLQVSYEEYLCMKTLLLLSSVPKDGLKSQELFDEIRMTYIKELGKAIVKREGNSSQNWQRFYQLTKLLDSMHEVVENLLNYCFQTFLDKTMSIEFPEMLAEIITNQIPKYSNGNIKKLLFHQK
Summary of the method: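 Multiplexed TRANS reporter system, HepG2; 24 h exposure; RNA → oligo(dT) RT → reporter-specific PCR → 6-FAM primer extension → HpaI cut → CE fluorescence. Gain-of-signal vs DMSO.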

[2] = molecular target: Hepatocyte nuclear factor 4-alpha (Homo sapiens) (UniProt P41235); assay: ATG_HNF4a_TRANS: Attagene TRANS-FACTORIAL HepG2 Assay for human Hepatocyte Nuclear Factor 4 alpha (HNF4a) (AID 2282982; active = hit-call score of the fitted dose curve at least 0.9, where 1 is the maximum); settings: HepG2 HNF4a transactivation reporter, mRNA readout
Hepatocyte nuclear factor 4-alpha (Homo sapiens), sequence (P41235 whole entry, looked up): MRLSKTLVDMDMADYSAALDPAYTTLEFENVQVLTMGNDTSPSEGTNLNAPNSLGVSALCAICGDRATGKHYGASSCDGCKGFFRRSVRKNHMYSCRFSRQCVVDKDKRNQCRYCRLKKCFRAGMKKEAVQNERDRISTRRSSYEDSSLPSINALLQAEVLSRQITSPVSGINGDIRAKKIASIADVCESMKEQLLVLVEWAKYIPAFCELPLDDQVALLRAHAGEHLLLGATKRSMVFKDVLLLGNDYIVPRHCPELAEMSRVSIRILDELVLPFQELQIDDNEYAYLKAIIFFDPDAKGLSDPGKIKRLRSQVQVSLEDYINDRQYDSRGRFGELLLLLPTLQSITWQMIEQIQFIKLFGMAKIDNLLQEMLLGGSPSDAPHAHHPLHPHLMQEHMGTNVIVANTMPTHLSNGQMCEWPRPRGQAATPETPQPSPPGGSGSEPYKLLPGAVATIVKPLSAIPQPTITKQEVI
Summary of the method: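 Transfected HepG2 reporter cells are dosed for 24 h; reporter RNA is reverse-transcribed, amplified, fluorescently labelled and HpaI-digested before CE sizing. Positive-direction fit against DMSO.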

[3] = ATG_M_06_TRANS: Attagene TRANS-FACTORIAL HepG2 Assay for M06 Transcription Factor (Internal Marker) (AID 2282983; active = hit-call score of the fitted dose curve at least 0.9, where 1 is the maximum;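 note: reporter transcript level by RT-PCR then capillary electrophoresis fluorescence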); settings: HepG2 Attagene TRANS M06 internal marker reporter
Summary of the method: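 Measured by capillary electrophoresis of fluorescently labelled RT-PCR products, this endpoint reflects reporter mRNA in HepG2 cells harbouring exogenous NR-GAL4 reporter constructs after 24 h exposure, with DMSO as baseline.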

[4] = ATG_M_32_TRANS: Attagene TRANS-FACTORIAL HepG2 Assay for M32 Transcription Factor (Internal Marker) (AID 2282984; active = hit-call score of the fitted dose curve at least 0.9, where 1 is the maximum;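 note: transcript level of a background control reporter unit measured by RT-PCR and capillary electrophoresis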); settings: HepG2 Attagene TRANS M32 internal marker reporter
Summary of the method: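 Using transiently transfected HepG2 cells exposed to test chemicals for 24 h, reporter transcripts are converted to labelled cDNA fragments and quantified by capillary electrophoresis. DMSO defines the activity baseline.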

[5] = molecular target: Nuclear receptor subfamily 4 group A member 2 (Homo sapiens) (UniProt P43354); assay: ATG_NURR1_TRANS: Attagene TRANS-FACTORIAL HepG2 Assay for human Nuclear Receptor Related Protein 1 (NURR1) (AID 2282985; active = hit-call score of the fitted dose curve at least 0.9, where 1 is the maximum); settings: HepG2 Attagene TRANS reporter, mRNA readout
Nuclear receptor subfamily 4 group A member 2 (Homo sapiens), sequence (P43354 whole entry, looked up): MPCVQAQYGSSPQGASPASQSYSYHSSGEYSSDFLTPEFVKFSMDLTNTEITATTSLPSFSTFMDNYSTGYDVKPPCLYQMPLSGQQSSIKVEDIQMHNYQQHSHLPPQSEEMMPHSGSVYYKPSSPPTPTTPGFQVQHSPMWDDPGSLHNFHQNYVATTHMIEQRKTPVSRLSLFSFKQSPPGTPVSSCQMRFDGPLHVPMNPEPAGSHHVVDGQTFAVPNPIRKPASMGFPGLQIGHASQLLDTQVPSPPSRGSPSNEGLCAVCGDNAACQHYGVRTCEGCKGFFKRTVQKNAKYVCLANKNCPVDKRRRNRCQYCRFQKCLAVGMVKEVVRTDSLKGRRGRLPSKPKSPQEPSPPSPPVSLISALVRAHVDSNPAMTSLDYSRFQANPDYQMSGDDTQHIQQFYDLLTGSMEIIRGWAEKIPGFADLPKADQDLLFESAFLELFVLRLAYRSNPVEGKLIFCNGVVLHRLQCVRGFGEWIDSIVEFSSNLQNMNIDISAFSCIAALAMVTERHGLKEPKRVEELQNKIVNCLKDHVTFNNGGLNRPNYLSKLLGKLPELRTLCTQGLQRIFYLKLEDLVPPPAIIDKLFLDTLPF
Summary of the method: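 Cells: HepG2, transiently transfected. Exposure: 24 h. Detection: fluorescence of labelled RT-PCR products separated by capillary electrophoresis; upward fit versus DMSO.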

[6] = molecular target: Transcriptional activator Myb (Homo sapiens) (UniProt P10242); assay: ATG_Myb_CIS: Attagene CIS-FACTORIAL HepG2 Assay for human Myeloblastosis (Myb) Proto-Oncogene Transcription Factor (AID 2282986); settings: HepG2 Attagene CIS-FACTORIAL Myb reporter transcription; actives raise or lower the signal
Transcriptional activator Myb (Homo sapiens), sequence (P10242 whole entry, looked up): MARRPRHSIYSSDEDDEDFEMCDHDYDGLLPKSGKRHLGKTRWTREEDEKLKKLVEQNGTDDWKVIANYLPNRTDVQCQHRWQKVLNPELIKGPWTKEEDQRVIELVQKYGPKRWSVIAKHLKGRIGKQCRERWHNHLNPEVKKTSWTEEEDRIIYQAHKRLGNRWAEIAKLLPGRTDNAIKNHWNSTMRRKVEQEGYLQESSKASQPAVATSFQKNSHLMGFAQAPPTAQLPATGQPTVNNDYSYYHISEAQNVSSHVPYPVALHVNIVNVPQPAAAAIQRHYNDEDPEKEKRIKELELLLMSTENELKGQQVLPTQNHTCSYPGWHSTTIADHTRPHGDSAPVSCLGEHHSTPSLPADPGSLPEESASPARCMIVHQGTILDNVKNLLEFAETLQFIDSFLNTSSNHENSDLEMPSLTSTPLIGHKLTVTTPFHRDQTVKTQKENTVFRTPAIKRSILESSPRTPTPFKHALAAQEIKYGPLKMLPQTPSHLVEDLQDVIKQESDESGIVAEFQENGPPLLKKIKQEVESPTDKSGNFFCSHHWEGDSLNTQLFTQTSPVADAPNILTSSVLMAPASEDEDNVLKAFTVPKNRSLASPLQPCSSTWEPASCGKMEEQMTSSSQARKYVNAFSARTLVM
Summary of the method: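 Endogenous transcription factor activity at a Myb-responsive cis element is reported in human liver HepG2 cells after 24 h chemical treatment. Reporter mRNA is detected by RT-PCR and capillary electrophoresis fluorescence, with DMSO as baseline.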

[7] = molecular target: Nuclear respiratory factor 1 (Homo sapiens) (UniProt Q16656); assay: ATG_NRF1_CIS: Attagene CIS-FACTORIAL HepG2 Assay for human Nuclear Respiratory Factor 1 (NRF1) Orphan Gene (AID 2282987); settings: HepG2 NRF1 cis-element reporter, Attagene multiplex; actives raise or lower the signal
Nuclear respiratory factor 1 (Homo sapiens), sequence (Q16656 whole entry, looked up): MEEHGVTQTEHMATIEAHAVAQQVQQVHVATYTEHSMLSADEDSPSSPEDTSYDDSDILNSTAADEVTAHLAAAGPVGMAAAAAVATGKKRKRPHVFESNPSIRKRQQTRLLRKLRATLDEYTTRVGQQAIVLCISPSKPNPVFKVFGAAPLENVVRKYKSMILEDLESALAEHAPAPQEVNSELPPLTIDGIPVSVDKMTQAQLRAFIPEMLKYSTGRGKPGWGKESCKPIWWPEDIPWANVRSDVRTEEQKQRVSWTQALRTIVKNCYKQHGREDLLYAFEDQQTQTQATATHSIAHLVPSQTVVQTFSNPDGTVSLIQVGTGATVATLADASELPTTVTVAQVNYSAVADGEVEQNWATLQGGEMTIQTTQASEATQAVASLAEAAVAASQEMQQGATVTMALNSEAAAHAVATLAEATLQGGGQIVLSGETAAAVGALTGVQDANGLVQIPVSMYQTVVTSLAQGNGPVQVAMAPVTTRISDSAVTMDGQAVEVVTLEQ
Summary of the method: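 Human hepatoma HepG2 cells carrying transfected promoter-regulated reporter units were incubated with test chemicals for 24 h. Reporter transcripts were measured by RT-PCR plus capillary electrophoresis, and endpoints derived by bidirectional fitting with DMSO as baseline.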

[8] = ATG_NFI_CIS: Attagene CIS-FACTORIAL HepG2 Assay for human Nuclear Factor I (NFI) (AID 2282989); settings: HepG2 cis-regulatory reporter, NFI response element transcription; actives raise or lower the signal
Summary of the method: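 HepG2, transient MRTU, 24 h exposure; RNA→cDNA→PCR→FAM label→HpaI→CE fluorescence. Bidirectional fit, DMSO = baseline.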

[9] = molecular target: Myc proto-oncogene protein (Homo sapiens) (UniProt P01106); assay: ATG_Myc_CIS: Attagene CIS-FACTORIAL HepG2 Assay for human Myelocytomatosis (Myc) Proto-Oncogene Transcription Factor (AID 2282990); settings: HepG2, Attagene cis-reporter transcription factor activity; actives raise or lower the signal
Myc proto-oncogene protein (Homo sapiens), sequence (P01106 whole entry, looked up): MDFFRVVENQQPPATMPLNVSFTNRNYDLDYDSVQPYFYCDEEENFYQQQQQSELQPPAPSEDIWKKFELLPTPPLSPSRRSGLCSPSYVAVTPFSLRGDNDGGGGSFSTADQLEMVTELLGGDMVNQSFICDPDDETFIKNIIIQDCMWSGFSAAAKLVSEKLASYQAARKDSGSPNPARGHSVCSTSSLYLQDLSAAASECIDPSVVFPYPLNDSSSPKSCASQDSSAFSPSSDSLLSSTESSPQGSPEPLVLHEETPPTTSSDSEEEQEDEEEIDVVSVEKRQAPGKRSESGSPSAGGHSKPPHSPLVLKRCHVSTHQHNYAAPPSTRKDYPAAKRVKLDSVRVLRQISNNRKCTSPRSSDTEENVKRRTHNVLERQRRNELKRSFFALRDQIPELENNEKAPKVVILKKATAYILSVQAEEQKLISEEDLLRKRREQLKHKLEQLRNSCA
Summary of the method: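 HepG2, transient MRTU transfection (cis promoters, endogenous TFs); 24 h dosing; TriZol RNA → oligo(dT) RT → PCR → 6-FAM primer extension → HpaI cut → CE. Bidirectional fit vs DMSO.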

[10] = ATG_NF_kB_CIS: Attagene CIS-FACTORIAL HepG2 Assay for human Nuclear Factor Kappa B (NF-kB) (AID 2282991); settings: HepG2 Attagene cis-factorial NF-kB reporter mRNA; actives raise or lower the signal
Summary of the method: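 Multiplexed cis-reporter assay in transiently transfected HepG2. 24 h treatment; RNA isolated, RT-PCR, labelled fragments resolved by CE. DMSO baseline.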

[11] = ATG_NRF2_ARE_CIS: Attagene CIS-FACTORIAL HepG2 Assay for human Nuclear Factor Erythroid 2 Related Factor 2 (NFR2) response to Antioxidant Response Elements (ARE) (AID 2282992); settings: HepG2 Attagene ARE/NRF2 reporter, transcription factor activity; actives raise or lower the signal;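 for AC50: reporter mRNA level measured by RT-PCR and capillary electrophoresis fluorescence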
Summary of the method: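 Cis-factorial assay: transfected HepG2 reporter library, 24 h dosing, mRNA readout via RT-PCR/CE; DMSO-referenced bidirectional analysis.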

[12] = ATG_Oct_MLP_CIS: Attagene CIS-FACTORIAL HepG2 Assay for human Octamer-Binding Transcription Factor (Oct) (AID 2282993); settings: HepG2 Attagene cis-factorial Oct reporter, mRNA; actives raise or lower the signal
Summary of the method: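 Multiplexed cis-reporter assay in human liver HepG2 cells, 24 h incubation. Reporter RNA amplified and labelled, then resolved by capillary electrophoresis; DMSO serves as negative control and baseline.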

[13] = molecular target: Cellular tumor antigen p53 (Homo sapiens) (UniProt P04637); assay: ATG_p53_CIS: Attagene CIS-FACTORIAL HepG2 Assay for human p53 Transcription Factor (AID 2282994); settings: HepG2 p53 cis-element reporter, Attagene mRNA; actives raise or lower the signal
Cellular tumor antigen p53 (Homo sapiens), sequence (P04637 whole entry, looked up): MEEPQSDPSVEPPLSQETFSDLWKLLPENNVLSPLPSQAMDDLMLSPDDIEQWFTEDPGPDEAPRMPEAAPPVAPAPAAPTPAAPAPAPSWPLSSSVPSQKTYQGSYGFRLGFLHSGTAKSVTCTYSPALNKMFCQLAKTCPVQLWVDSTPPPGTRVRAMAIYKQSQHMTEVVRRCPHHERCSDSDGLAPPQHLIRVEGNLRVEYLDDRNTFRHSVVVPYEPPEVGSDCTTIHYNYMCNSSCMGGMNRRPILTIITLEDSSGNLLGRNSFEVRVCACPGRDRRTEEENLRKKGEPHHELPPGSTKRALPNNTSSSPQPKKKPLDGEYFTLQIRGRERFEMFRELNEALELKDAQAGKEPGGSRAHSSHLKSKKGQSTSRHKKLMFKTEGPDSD
Summary of the method: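 Using HepG2 hepatoma cells carrying cis-acting multiplexed reporters, mRNA induction is detected after a 24 h exposure. Gain- and loss-of-signal responses are fitted relative to DMSO-treated cells.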

[14] = BSK_3C_TissueFactor: BioMAP Diversity Plus: 3C Assay for Tissue Factor Biomarker Activity (AID 2282997); settings: BioMAP 3C HUVEC, tissue factor biomarker readout; actives raise or lower the signal
Summary of the method: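 Values derive from bidirectional curve fitting against DMSO of Tissue Factor ELISA signals, taken 24 h after dosing primary human umbilical vein endothelial cells.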

[15] = BSK_3C_uPAR: BioMAP Diversity Plus: 3C Assay for Urokinase-type plasminogen activator receptor (uPAR) Biomarker Activity (AID 2282998); settings: BioMAP 3C HUVEC, uPAR biomarker ELISA; actives raise or lower the signal
Summary of the method: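 Dose primary human umbilical vein endothelial cells, incubate 24 h, measure cell-surface uPAR by ELISA, then fit the signal in both directions against the DMSO negative control.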

[16] = BSK_3C_VCAM1: BioMAP Diversity Plus: 3C Assay for Vascular cell adhesion molecule 1 (VCAM1) Biomarker Activity (AID 2282999); settings: BioMAP 3C HUVEC, VCAM1 ELISA, cytokine-stimulated; actives raise or lower the signal
Summary of the method: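 Endothelial cells from human umbilical vein are treated with test chemical. At 24 h, VCAM-1 is measured by ELISA, and responses in either direction are fitted relative to DMSO.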

[17] = molecular target: Oxysterols receptor LXR-beta (Homo sapiens) (UniProt P55055); assay: ATG_LXRb_TRANS: Attagene TRANS-FACTORIAL HepG2 Assay for human Liver X Receptor beta (LXRb) (AID 2282981; active = hit-call score of the fitted dose curve at least 0.9, where 1 is the maximum); settings: HepG2 Attagene TRANS GAL4-LXRb reporter, mRNA
Oxysterols receptor LXR-beta (Homo sapiens), sequence (P55055 whole entry, looked up, the tested form may be a part): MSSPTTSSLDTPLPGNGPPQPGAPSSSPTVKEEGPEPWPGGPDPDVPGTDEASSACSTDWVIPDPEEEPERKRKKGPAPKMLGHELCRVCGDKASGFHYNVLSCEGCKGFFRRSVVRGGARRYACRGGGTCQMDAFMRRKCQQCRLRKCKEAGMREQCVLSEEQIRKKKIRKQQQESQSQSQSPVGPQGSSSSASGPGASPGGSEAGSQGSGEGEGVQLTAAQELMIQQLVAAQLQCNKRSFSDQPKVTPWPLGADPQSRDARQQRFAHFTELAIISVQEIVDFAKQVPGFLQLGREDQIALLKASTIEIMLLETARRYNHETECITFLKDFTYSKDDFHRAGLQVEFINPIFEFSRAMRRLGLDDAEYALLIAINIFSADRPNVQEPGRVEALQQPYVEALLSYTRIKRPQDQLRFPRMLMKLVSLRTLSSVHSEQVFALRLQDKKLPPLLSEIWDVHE
Summary of the method: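 Cells: HepG2, transiently transfected with GAL4-UAS reporter units plus LXRb-Gal4 fusion. Treatment: 24 h. Detection: reporter mRNA by RT-PCR, 6-FAM labelling, HpaI digestion, capillary electrophoresis.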

[18] = molecular target: Oxysterols receptor LXR-alpha (Homo sapiens) (UniProt Q13133); assay: ATG_LXRa_TRANS: Attagene TRANS-FACTORIAL HepG2 Assay for human Liver X Receptor alpha (LXRa) (AID 2282980; active = hit-call score of the fitted dose curve at least 0.9, where 1 is the maximum); settings: HepG2 Attagene TRANS reporter, LXRa transactivation
Oxysterols receptor LXR-alpha (Homo sapiens), sequence (Q13133 whole entry, looked up): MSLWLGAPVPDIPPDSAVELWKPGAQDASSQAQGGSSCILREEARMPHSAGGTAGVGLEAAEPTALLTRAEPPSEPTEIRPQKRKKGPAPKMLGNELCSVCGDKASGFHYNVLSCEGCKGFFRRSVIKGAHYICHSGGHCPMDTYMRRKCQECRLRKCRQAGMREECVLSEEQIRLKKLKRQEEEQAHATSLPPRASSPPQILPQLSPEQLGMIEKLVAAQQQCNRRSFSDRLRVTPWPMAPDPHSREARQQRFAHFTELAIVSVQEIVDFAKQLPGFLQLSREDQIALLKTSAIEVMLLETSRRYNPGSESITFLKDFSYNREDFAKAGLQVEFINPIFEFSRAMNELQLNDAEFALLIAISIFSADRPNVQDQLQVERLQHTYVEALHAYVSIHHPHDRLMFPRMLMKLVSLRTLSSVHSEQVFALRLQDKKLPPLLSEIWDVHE
Summary of the method: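 Transient HepG2 transfectants, 24 h dosing, RT-PCR/CE mRNA reporter quantitation; gain-of-signal vs DMSO.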

Measured: AC50

CC(C)CCCCCOC(=O)CS
active: [11] 19.5 µM
inactive: [1] | [2] | [3] | [4] | [5] | [6] | [7] | [8] | [9] | [10] | [12] | [13] | [14] | [15] | [16]

Cc1c(C(=O)c2c[nH]n(C)c2=O)ccc(S(C)(=O)=O)c1C1=NOCC1
inactive: [1] | [17] | [2] | [3] | [4] | [5] | [7] | [8] | [9] | [10] | [11] | [13]

CC(C)C(=O)OCCOc1ccccc1
inactive: [1] | [18] | [3] | [6] | [7] | [8] | [9] | [10] | [11] | [12] | [13]

O=C1c2ccccc2C(=O)c2cc(S(=O)(=O)O)ccc21
active: [11] 100 µM
inactive: [1] | [18] | [17] | [4] | [6] | [7] | [8] | [9] | [10] | [12]

C[Si]1(C)O[Si](C)(C)O[Si](C)(C)O[Si](C)(C)O[Si](C)(C)O1
inactive: [1] | [17] | [3] | [4] | [6] | [7] | [8] | [9] | [10] | [11] | [13]

c1ccc2c(c1)[nH]c1ccccc12
inactive: [1] | [17] | [2] | [5] | [6] | [7] | [8] | [9] | [11] | [13] | [14] | [15] | [16]

CC(=O)OCC=C(C)C
inactive: [1] | [18] | [2] | [3] | [4] | [6] | [7] | [8] | [9] | [10] | [11] | [12] | [13]

CC(=O)OC1CCCCC1C(C)(C)C (stereo unspecified)
inactive: [1] | [17] | [5] | [6] | [7] | [8] | [9] | [10] | [11] | [13]

O=C(Cl)c1ccc(C(=O)Cl)cc1
inactive: [1] | [18] | [4] | [5] | [6] | [7] | [8] | [9] | [11] | [12] | [13]

CC(C)=CCCC(C)=CC#N
inactive: [1] | [18] | [3] | [4] | [5] | [6] | [7] | [8] | [9] | [11] | [12] | [13]

O=C(C=Cc1ccccc1)OCCc1ccccc1
inactive: [1] | [18] | [4] | [5] | [6] | [7] | [8] | [9] | [10] | [12] | [13]
active: [11] 20.4 µM

CCOC(=O)CC(=O)c1ccccc1
inactive: [1] | [17] | [6] | [7] | [8] | [9] | [10] | [11] | [12]

CC(C)(C)N
inactive: [1] | [17] | [2] | [3] | [5] | [6] | [7] | [8] | [9] | [10] | [11] | [12] | [13]

CC(=O)OC(C)c1ccccc1 (stereo unspecified)
inactive: [1] | [17] | [2] | [3] | [4] | [5] | [6] | [7] | [8] | [9] | [10] | [11] | [13]

C=CC(=O)OCCCCCCCCCC
active: [11] 94.5 µM
inactive: [1] | [18] | [4] | [5] | [6] | [7] | [8] | [9] | [10] | [12] | [13]

C=CCNCC=C
inactive: [1] | [18] | [2] | [5] | [6] | [7] | [8] | [9] | [11] | [12] | [13]

C=CC(C)(O)CC/C=C(\C)CC (stereo unspecified)
inactive: [1] | [18] | [17] | [6] | [7] | [8] | [9] | [10] | [11] | [12] | [13]

CCCCCCC=O
inactive: [1] | [17] | [4] | [5] | [7] | [8] | [9] | [10] | [11] | [12] | [13] | [14] | [15] | [16]

CC(=O)OCc1ccccc1
inactive: [1] | [17] | [2] | [3] | [4] | [6] | [7] | [8] | [9] | [10] | [11]

Clc1cc(Cl)c(Cl)c(Cl)c1Cl
inactive: [1] | [17] | [2] | [3] | [5] | [6] | [7] | [8] | [9] | [11] | [12] | [13] | [15] | [16]
active: [14] 3.97 µM

CCCSSCCC
inactive: [1] | [2] | [3] | [4] | [5] | [6] | [7] | [8] | [9] | [10] | [11] | [12] | [13]

O=C(O)c1ccc2c(c1)C(=O)OC2=O
inactive: [1] | [18] | [3] | [5] | [6] | [7] | [8] | [9] | [10] | [11] | [12] | [13]
